Assay results published in PubChem BioAssay AID1347056 (Sanford-Burnham Center for Chemical Genomics, 2019).
Hit rate of the full screen: of about 360,000 compounds, about 3,600 (1%) were called active.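 Rule for the calls: active = compounds whose plate-normalised and pattern-corrected inhibition of the luciferase reporter signal at the single screening dose is 50% or more; inactive = the rest.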 Many of the other results were omitted from the sample, so actives are more common in it than they were.

Assay: inhibitors of TROY-driven NF-kB signaling, primary screen, Q293 LMP1-TROYcd cells, NF-kB luciferase, uHTS (AID 1347056)
Conditions: Q293 LMP1-TROYcd NF-kB luciferase reporter, 4 h; at 10 µM; active compounds read high

inhibition, inactive:
C[C@@H]1CC[C@]2(O[C@@H](CCO)C[C@H](O)[C@H]2O)O1 0.26%
Cc1ccc(Cc2c(-c3ccc(Cl)cc3)nc3c4ccccc4ccn23)cc1 4.34%
O=C(Nc1ccc(N2CCOCC2)nc1)c1c(F)cccc1F -14.2%
COc1ccc(CCN2C(=O)c3[nH]nc(-c4ccccc4O)c3C2c2ccc(C)cc2)cc1OC (stereo not drawn) 22.8%
Cc1ccc(NS(=O)(=O)c2ccc(-c3ccc(=O)[nH]n3)o2)c(C)c1 -3.14%
Cc1cc(Cl)c(S(=O)(=O)N(C)C)cc1OCC(N)=O 0.31%
CC(=O)c1cc2c(cc1NC(=O)Cn1nc(-c3ccc(F)cc3)ccc1=O)OCO2 -13.6%
CNc1cc(-c2c(OC)cccc2OC)ncn1 -15.5%
CC1=CC=CN2C1=NC(=O)CC2(C)C(=O)N(CC(=O)NC1CCCC1)c1ccccc1C (stereo not drawn) 6.68%
Cc1ccc(-c2nc3ccc(Cl)cn3c2Cc2ccccc2)cc1 -69.6%
CN1c2ccc([N+](=O)[O-])cc2C(C)(C)C12C=Cc1cc(C(=O)O)ccc1O2 (stereo not drawn) 4.3%
Cc1c(NC(=O)CCC2CCCCC2)cc(C(=O)N2CCOCC2)cc1[N+](=O)[O-] 12.1%
Cc1cccc(OC(=O)c2sc3ncn(C)c(=O)c3c2C)c1 -27.1%
NC(=O)C[n+]1cccc(C(N)=O)c1 -13.6%
CCCn1c(C(Cc2ccccc2)NC(=O)COC)nc2ccccc21 (stereo not drawn) -16.1%
Fc1ccccc1-c1cc2cc3c(cc2cn1)OCO3 -40.9%
Cc1cccc(N2CCN(C(c3ccccc3)c3nnnn3CC3CCCO3)CC2)c1C (stereo not drawn) -7.74%
CCOc1ccc(NCCC(=O)c2ccc3c(c2)OCO3)cc1 9.47%
Cc1ccccc1CSc1nnc(-c2ccccc2)c(=O)[nH]1 -16.6%

inhibition, active:
COc1cc(SC)ccc1C(=O)Nc1nc(C)cs1 85.8%
CCOC(=O)c1c(C)[nH]c2c1-c1ccccc1C(=O)C2=O 63.1%
CC(C)=CCCC1(C)C=Cc2c(ccc3c2[nH]c2cc(O)c(C)cc23)O1 (stereo not drawn) 56.8%
O=[N+]([O-])/C=C/c1ccc2c(ccn2Cc2ccccc2)c1 81.4%
